An excerpt weighted towards active compounds, which were near 2.3% of everything screened.
Glioma ERSR ind: inducers of ER stress response in human glioma cells | Potency, µM, without a hit: at the top dose activation, most hits filed as activators | U87-MG GRP78 promoter luciferase reporter, 16 h | actives 0.02% (n = 420,000); further: series mostly up to about 76 µM; % of control where 0% means no effect; nearly all actives have a fitted effect of over 35% in size
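Stably transfected U87-MG human glioma cells carrying a GRP78-based luminescent sensor were seeded at 1000 cells/well, pin-dosed with compounds and incubated 16 h. Luciferase reagent was then added, and end-point luminescence was read after 10 min at room temperature.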
GLS inhibitor: glutaminase GLS (human) inhibition; O94925; GLS enzymatic activity, qHTS titration; Potency, µM (doses to about 45.5 µM), for the others: top-dose activity change, negative = inhibition, actives largely listed as inhibitors; actives 0.21% (n = 410,000); AID 624170; further: on the % scale 0 is the no-effect control and ±100 the full control effect
Target sequence (O94925 whole entry, looked up): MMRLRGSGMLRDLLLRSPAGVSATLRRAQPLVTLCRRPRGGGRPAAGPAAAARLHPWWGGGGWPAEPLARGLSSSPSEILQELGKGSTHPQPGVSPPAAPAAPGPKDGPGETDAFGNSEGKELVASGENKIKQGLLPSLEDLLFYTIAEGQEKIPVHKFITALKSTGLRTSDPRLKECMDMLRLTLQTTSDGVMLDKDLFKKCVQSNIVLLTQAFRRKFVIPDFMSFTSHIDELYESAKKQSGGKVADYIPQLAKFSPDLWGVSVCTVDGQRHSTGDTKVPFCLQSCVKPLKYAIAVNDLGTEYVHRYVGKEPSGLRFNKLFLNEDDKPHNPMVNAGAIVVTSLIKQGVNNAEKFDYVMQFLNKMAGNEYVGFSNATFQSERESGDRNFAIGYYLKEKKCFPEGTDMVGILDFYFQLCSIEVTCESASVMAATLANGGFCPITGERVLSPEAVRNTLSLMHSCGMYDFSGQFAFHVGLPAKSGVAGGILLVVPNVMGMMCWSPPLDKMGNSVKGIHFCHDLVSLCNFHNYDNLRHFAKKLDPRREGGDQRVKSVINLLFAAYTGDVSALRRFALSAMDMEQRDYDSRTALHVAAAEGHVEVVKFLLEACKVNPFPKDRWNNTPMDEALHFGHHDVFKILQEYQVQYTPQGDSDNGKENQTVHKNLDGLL
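hKGA in 45 mM KH2PO4 (pH 8.2), 0.02% Tween-20 with compound, then 1mM L-Glutamine (stock as added) plus glutamate oxidase/HRP/Amplex red coupling mix. Fluorescence read initially and after 30 min at RT; signal change reflects glutamate formation.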
ALOX12 inh: inhibitors of human 12S-lipoxygenase ALOX12 | purified 12hLO, xylenol orange hydroperoxide absorbance | actives 1.1% (n = 580,000) | Potency, µM (doses to about 108 µM), without a hit: at the top dose activity change, negative = inhibition, usual class: inhibitors; further: on the % scale 0 is the no-effect control and ±100 the full control effect
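Hydroperoxide product was detected by ferrous iron/xylenol orange as the 573 to 405 nm absorbance ratio. Arachidonic acid at 40 uM (final) was turned over for 30 min at room temperature by 150 nM human 12hLO, pH 7.0 Hepes buffer, after 15 min compound preincubation.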
PTHR1 ag: PTHR1 (human) receptor agonism | actives 0.075% (n = 410,000) | Potency, µM (doses to about 115 µM), without a hit: at the top dose activation, actives largely listed as activators | Q03431 | HEK293 GP2 PTHR1 cells, GloSensor cAMP luminescence, 1 h; further: nearly all actives have a fitted effect of over 55% in size
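HEK-293-derived GP2 cells expressing PTHR1 and a GloSensor cAMP reporter, 3,000/well, plated overnight, given luciferin plus IBMX (each 0.5 mM as added) for 1 h at 37 °C, then compound for 1 h at 37 °C. Luminescence was read after 15 min at room temperature.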
GLP-1R agonist: activates the human GLP-1 receptor; actives 0.007% (n = 380,000); HEK293 GLP-1R CRE-luciferase, luminescence, 4-6 h; cells express a hypersensitive GLP-1R form; Potency, µM (highest dose often 45.6 µM), inactives show at the highest dose activation, actives largely listed as activators; further: % of control where 0% means no effect
GLP1R inv ag: inverse agonists of human GLP-1 receptor. Potency, µM (top dose mostly 38.3 µM), without a hit: top-dose activity change, negative = inhibition, hits mostly inhibitors. actives 1.6% (n = 410,000). HEK293 GLP-1R CRE-luciferase, luminescence, 24 h; GLP-1R form is constitutively active; further: on the % scale 0 is the no-effect control and ±100 the full control effect; nearly all actives have a fitted effect of over 55% in size
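HEK293 cells stably co-expressing constitutively active GLP-1R and a cAMP-responsive luciferase reporter were seeded in DMEM with 10% Nu serum, given compounds after 12 h, and incubated 24 h at 37 deg C. Luminescence was then read.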
* hit, by the source's call; i = inactive; ? = inconclusive; / = no result shown; [ ] = remark or other dose. The call rests on the fitted dose curve; in most records, active means well fitted curve in the direction sought with a large enough effect; inconclusive means small, poorly fitted or top-dose-only effect, or another doubt; inactive means no such curve, though single readings can be large; an effect the other way counts as inactive or inconclusive. Potency means the concentration at half of the fitted maximal effect.

SMILES	Glioma ERSR ind	GLS inhibitor	ALOX12 inh	PTHR1 ag	GLP-1R agonist	GLP1R inv ag
COc1cccc(C(c2sc3nc(C)nn3c2O)N2CCc3ccccc3C2)c1 (configuration not stated)	-5.0%	-0.2%	31.6µM*	-19.6%	-3.8%	-3.2%
Cc1cccc(C(=O)Nc2ccc(NC(=O)c3cccc(C)c3)cc2)c1	-1.8%	11.0%	1.5%	7.1%	1.8%	-14.4%
CC1CCCC(C)N1CC(O)COC1CCC(C(C)(C)C)CC1 (configuration not stated)	-2.4%	0.2%	8.2%	27.6%	-4.2%	?
Cc1oc(-c2ccc(Cl)cc2)cc1C(=O)NC1CCN(Cc2ccccc2)CC1	-4.0%	-20.4%	-7.5%	i	3.3%	?
Cc1oc(C(C)(C)C)cc1C(=O)NC1CCN(Cc2ccccc2)CC1	-4.5%	-9.3%	63.7%	-20.9%	-1.3%	12.6µM*
O=[N+]([O-])c1ccc(C2Nc3cccc4cccc(c34)N2)cc1	-5.0%	7.1%	39.8µM*	-27.7%	-24.8%	0.2%
COc1ccc(OC)c(CN2CCC(Cc3ccccc3)CC2)c1	-2.0%	3.8%	?	-13.0%	-2.7%	?
O=C(Nc1c(N2CCCC2)c2ccccc2oc1=O)c1ccccc1	/	/	-40.0%	/	/	/
O=C(CCC1CCCN(Cc2cnc(-c3ccccc3)s2)C1)Nc1ccccc1F (configuration not stated)	/	/	6.2%	/	/	/
CCC(=O)c1ccc(OCC(=O)Nc2cccc(S(=O)(=O)N(C)c3ccccc3)c2)cc1	-0.5%	1.6%	198.1%	-46.7%	-5.0%	?
Cc1cc(C)c(S(=O)(=O)c2ccccc2)c(OC(=O)c2c(Cl)cc(Cl)cc2Cl)n1	-8.0%	-1.8%	4.6%	-8.6%[57.5 µM]	-10.9%	7.94µM*
Cc1cccc(C)c1OCCn1c(C2CC(=O)N(c3cccc(Cl)c3)C2)nc2ccccc21 (configuration not stated)	-3.1%	9.2%	-19.3%	i	/	-19.0%
COc1ccc(OC)c2sc(N3CCc4ccccc4C3)nc12	4.3%	-0.3%	-15.7%	-28.4%	?	5.5%
CC(C)Cc1nnc(NC(=O)Cc2cccs2)s1	-2.4%	-0.1%	?	-9.6%	0.5%	12.1%
CCC(=O)N1CCCc2cc(S(=O)(=O)N3CCC(C(=O)Nc4ccc(F)c(F)c4)CC3)ccc21	-2.8%	1.2%	-16.9%	-62.4%	/	11.2µM*
COc1ccc2cc(-c3nc(-c4ccccc4F)no3)c(=O)oc2c1	/	/	-29.2%	/	/	/
O=C(c1ccc(F)cc1)N1CCOCC1	-0.7%	-9.2%	1.2%	-22.2%	-3.9%	28.9%
O=C(CCc1nc2sc3c(c2c(=O)[nH]1)CCCC3)N1CCCCC1	/	/	15.5%	/	/	/
CCOC(=O)c1nc2ccc(C)cc2c2c1C1CC(c3c(Cl)cccc31)N2C(=O)OCc1ccccc1 (configuration not stated)	-2.0%	-6.1%	?	-23.2%	11.9%	5.01µM*
CC(=O)NC1(C)CCN(Cc2cnc(-c3cccc(F)c3)s2)CC1	/	/	50.1µM*	/	/	/
CCCCCCCn1ccc(O)c(CC(=O)OC)c1=O	-2.9%	-14.3%	0.4%	50.1µM*	1.5%	6.0%
CC(C)CNC(=S)NC(=O)c1ccc(F)cc1	12.2%	11.8%	35.5µM*	i	5.7%	?
Cc1ccc(-c2cc(C(=O)N3CCN(C(=O)c4ccco4)CC3)c3ccccc3n2)o1	/	/	17.8µM*	/	/	/
CC(C)NC(=O)CN1C(=O)NC(c2ccc(Cl)cc2)C2=C1COC2=O (configuration not stated)	/	/	62.2%	/	/	/
CCCCNc1nc(-c2ccc(NC(=O)CC)cc2)cs1	/	/	-12.0%	/	/	/
SMILES	Glioma ERSR ind	GLS inhibitor	ALOX12 inh	PTHR1 ag	GLP-1R agonist	GLP1R inv ag
O=C(COC(=O)c1ccc(O)cc1O)NC1CCCCCC1	3.6%	16.8%	290.1%	-45.1%	9.1%	-22.4%
COc1ccc(-c2nc(NCCCN3CCCCC3C)c3ccccc3n2)cc1 (configuration not stated)	/	/	1.3%	/	/	/
COc1ccc2ccccc2c1CN1CCSCC1	-4.1%	2.6%	1.58µM*	i	-6.1%	-10.1%
CCc1cc(C(c2ccc(F)cc2)N2CCN(CC)CC2)c(NC(=O)c2ccco2)s1 (configuration not stated)	/	/	10µM*	/	/	/
CN(CCCc1[nH]nc(N)c1C#N)c1nc(-c2ccncc2)nc2ccccc12	/	/	4.6%	/	/	/
O=C(/C(=C/c1cccs1)c1nc2ccccc2o1)c1ccccc1	/	/	22.5%	/	/	/
Cc1ccccc1CS(=O)(=O)c1nnc([C@H](Cc2ccccc2)NC(=O)OC(C)(C)C)o1	-14.6%	-7.3%	6.6%	-19.2%[57.5 µM]	-17.1%	10µM*
Nc1[nH]c(C(=O)c2ccccc2)c(-c2ccc(Br)cc2)c1C(=O)c1cccs1	/	16.7%	39.8µM*	-7.7%	-4.4%	6.3%
CC1CCCc2c1nc1sc3c(c1c2-c1cccc(F)c1)CCCC3 (configuration not stated)	/	/	-1.2%	/	/	/
NC(c1ccccc1)c1csc(Nc2cc(Oc3ccccc3)ncn2)n1 (configuration not stated)	-3.0%	14.5%	35.5µM*	-7.2%	-6.3%	-9.5%
C[S+](=O)([O-])c1cccc(-c2nccc3c(=O)cc(N4CCOCC4)oc23)c1	/	/	56.2µM*	/	/	/
Cc1ccc(CNC(=S)Nc2ccc3c(c2)c(=O)n(C)n3Cc2cccc(C(F)(F)F)c2)cc1	0.3%	8.1%	17.8µM*	i	-1.6%	?
Cc1ccc(NC(=O)COc2ncnc3ccccc23)c([N+](=O)[O-])c1	/	/	-1.5%	/	/	/
O=C(C=Cc1ccccc1O)c1ccccc1O	?	7.0%	-24.4%	-23.0%	6.5%	7.94µM*
CC(N1CCOC1=O)S(=O)(=O)c1ccccc1 (configuration not stated)	-5.0%	11.0%	35.5µM*	i	-9.2%	0.2%
Cc1ccc(Cc2c(-c3ccco3)nc3ccc(Br)cn23)cc1	?	-6.2%	39.8µM*	-2.5%	1.3%	11.2%
O=C(Nc1cnc(-c2ccccc2)nc1)c1ccc(C2SCCCS2)cc1	/	/	-31.7%	/	/	/
CC1(C)C(c2ccccc2)=[N+]([O-])C(c2ccc(Cl)cc2Cl)N1O (configuration not stated)	/	/	-18.9%	/	/	/
Fc1ccc(/C=N/Nc2cccc(Cl)c2)cc1F	/	/	3.98µM*	/	/	/
Cc1cccc(NC(=S)NCCc2ccccc2)c1C	0.1%	-17.5%	?	i	-2.3%	?

Screening data deposited in PubChem BioAssay by National Center for Advancing Translational Sciences (NCATS).
